Laboratory results: PubChem BioAssay (NCI)
About 83,000 compounds went through this panel and 20% of them were active in at least one assay; those are over-represented in the sample as a whole.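 The test compound was applied at a single concentration to cells in 96-well plates for 48 hours, and percent growth was recorded.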 Unmarked numbers belong to inactive results. Activity calls are given as the source filed them. How the source made its calls: active means growth percent below 10; inactive means the rest.

Legend:
Assay in all cases: NCI-60 one-dose screen, 48 h (100 = growth as untreated, 0 = no growth, -100 = all killed)
Conditions in all cases: 10 µM unless noted
HCT-15 colon = test system: HCT-15 colon
HT29 colon = test system: HT29 colon
SNB-75 CNS = test system: SNB-75 CNS
SNB-19 CNS = test system: SNB-19 CNS
U251 CNS = test system: U251 CNS
PC-3 prostate = test system: PC-3 prostate
SK-MEL-5 melanoma = test system: SK-MEL-5 melanoma
UACC-62 melanoma = test system: UACC-62 melanoma
LOX IMVI melanoma = test system: LOX IMVI melanoma
SK-MEL-2 melanoma = test system: SK-MEL-2 melanoma
EKVX NSCLC = test system: EKVX NSCLC
SN12C renal = test system: SN12C renal
UO-31 renal = test system: UO-31 renal
TK-10 renal = test system: TK-10 renal
ACHN renal = test system: ACHN renal
CAKI-1 renal = test system: CAKI-1 renal
A498 renal = test system: A498 renal
CCRF-CEM leukemia = test system: CCRF-CEM leukemia
MOLT-4 leukemia = test system: MOLT-4 leukemia
SK-MEL-28 melanoma = test system: SK-MEL-28 melanoma

SMILES	growth (HCT-15 colon)	growth (HT29 colon)	growth (SNB-75 CNS)	growth (SNB-19 CNS)	growth (U251 CNS)	growth (PC-3 prostate)	growth (SK-MEL-5 melanoma)	growth (UACC-62 melanoma)	growth (LOX IMVI melanoma)	growth (SK-MEL-2 melanoma)	growth (EKVX NSCLC)	growth (SN12C renal)	growth (UO-31 renal)	growth (TK-10 renal)	growth (ACHN renal)	growth (CAKI-1 renal)	growth (A498 renal)	growth (CCRF-CEM leukemia)	growth (MOLT-4 leukemia)	growth (SK-MEL-28 melanoma)
Cc1csc(Nc2nc(-c3ccccn3)nc(C(Cl)(Cl)Cl)n2)n1	57.2%	68%	90.1%	80.9%	62.2%	91.1%	86.2%	84.3%	49.4%	95.8%	95.1%	97.9%	84.3%	94.8%	79.7%	82.2%	90.7%	59.2%	67.9%	
O=C(/C=C/c1cccc(Cl)c1)c1cccc(OCCCOc2cccc(C(=O)/C=C/c3cccc(Cl)c3)c2)c1	98.1%	96.6%	81.7%	101%	75.5%	100%	100%	80.6%	63.5%	116%	99%	96.4%	66.8%	125%	97.3%	70.4%	102%	98.1%	96.9%	
COc1ccc(Cc2cnc(NC(=O)c3cc(C)oc3C)s2)cc1	26.9%	13.6%	-8.41% (active)	38.7%	35.8%	39.3%	25.8%	27.1%	39.9%	47.7%	36.8%	42.7%	39.6%	58%	40.3%	25.3%	16.5%	29.3%	19.2%	54.3%
N#CC1=C(c2ccccc2)Nc2c(c(-c3ccc(Cl)cc3)nn2-c2ccccc2)C12C(=O)Nc1ccc(Cl)cc12 (stereo not given)	61.8%	47.8%	6.22% (active)	70.5%	64%	51%	87.5%	66%	77.5%	94.8%	61.6%	84.9%	47.8%	73.7%	80.6%	44.5%	69%	61.4%	52.5%	
COc1ccc(CNc2c3ccccc3nc3ccccc23)cc1	22%	19.3%	61.8%	34%	36.5%	34%	62.2%	55.8%		60.1%	49.7%	32.2%	22.1%	49.5%	18.8%	29.3%	10%	39%	9.38% (active)	79.6%
CN1CCN(C(=O)c2ccc(NC(=O)c3cc4c(nn3)NCCN4Cc3cc(Cl)ccc3Cl)cc2)CC1	68%	63.2%	79.4%	92.2%	65.6%	71.1%	75.2%	92.5%	59.4%	78.8%	85.8%	74.9%	60.5%	92.1%	75.1%	75.1%	43.7%	42%	39.6%	
C/C(=N\O)c1ccc(Cl)cc1	112%	108%	89.6%	104%	103%	86.3%	108%	95%		120%	103%	99%	91.4%	107%	105%	96.9%	111%	118%	86.3%	122%
C=C1CC[C@@H]2[C@](C)(COC(C)=O)[C@H](OC(C)=O)CC[C@@]2(C)[C@@H]1CC(Nc1ccc(S(=O)(=O)Nc2ncccn2)cc1)C1=CCOC1=O (stereo not given in full)	-51.4% (active)	-48.6% (active)	25.6%	36.7%	-19% (active)	15.1%	24.1%	3.93% (active)		41.9%	68.3%	7.64% (active)	-17.9% (active)	35.1%	-56.1% (active)	50.2%	79%	-26.3% (active)	-8.69% (active)	-17.7% (active)
O=C(Nc1nc2ccccc2s1)c1ccc(F)cc1	85.5%	108%	96.7%	126%	99.7%	96.6%	91.3%	89.5%		114%	77.8%	108%	89.1%	125%	98%	62.9%	89.8%	101%	100%	114%
CCOC(=O)C1=C(c2ccccc2)N=C2SC=C(c3ccc(Cl)cc3)N2C1c1ccc(Cl)cc1 (stereo not given)	77.6%	83%	84.7%	82.8%	80.9%	41.3%	54.7%	66.4%		98.2%	69.9%	85.5%	74.7%	108%	91.3%	60.7%	7.54% (active)	79.3%	31.5%	95.8%
COc1ccc2c(c1)N(CCO)C1=C(C(=O)OC1)C2c1cccc(F)c1 (stereo not given)	7.3% (active)	3.98% (active)	35.7%	27.8%	16.9%	25.6%	12.3%	40%		31.3%	38.9%	45.2%	46.3%	61.2%	27.6%	31.3%	-4.39% (active)	9.38% (active)	16.3%	47.9%
COc1cc2c(cc1OCCCN1CCN(CCCOc3cc4c(cc3OC)C(=O)N3CC(F)(F)C[C@H]3C=N4)CC1)N=C[C@@H]1CC(F)(F)CN1C2=O	101%	60.1%	2.55% (active)	47.2%	7.49% (active)	68.5%	20.6%	76.2%		90.6%	197%	54.7%	82.4%	115%	78.3%	35%	86.1%	-28.2% (active)	26.9%	99.3%
CC1CCc2c(C(=O)Nc3ncc(Cc4cccc([N+](=O)[O-])c4)s3)csc2C1 (stereo not given)	26.2%	14.9%	-14.6% (active)	31.8%	26.9%	35.7%	21.1%	13.9%		52.7%	25.6%	41.7%	32.4%	46.7%	30.5%	19.2%	10.7%	16.8%	26%	60.7%
CCOC(=O)C(=O)C(C(=O)OCC)c1ccccc1 (stereo not given)	108%	116%	107%	103%	112%	101%	106%	109%		101%	103%	108%	87.7%	106%	105%	97.9%	107%	90.4%	90%	109%
O=C(NCCCl)Nc1ncccc1OCc1ccccc1	95%	94.5%	103%	103%	110%	99%	95.9%	92.5%		101%	98.9%	97%	94.9%	88.9%	110%	97.9%	90%	106%	95.3%	108%
COc1ccc(C(=O)c2cc3c(N)c(C(=O)Nc4ccc(C)cc4)sc3nc2C)cc1	11.5%	9.18% (active)	-2.41% (active)	28.9%	19.2%	25.1%	6.93% (active)	30.6%		56.1%	40.8%	37.2%	41.2%	61.3%	46.8%	28%	14%	15.7%	20.5%	54%
